Molecular target: ALX3 (Homo sapiens, UniProt O95076 139-225, N203S)
Experiment: PBM; 200 nM protein, PBS
Details: dsDNA, one strand shown

ALX3, sequence (O95076 139-225 N203S): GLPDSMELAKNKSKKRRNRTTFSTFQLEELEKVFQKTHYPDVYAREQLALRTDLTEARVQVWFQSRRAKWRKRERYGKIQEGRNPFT

Q: Which binding signal does the source give for CCCCCCCA here?
A: 7.67 upbm affinity estimate (log intensity, higher = more binding, comparable within an allelic series)

Q: CGTATTAC was tested. Which binding signal did it give?
A: 8.23 upbm affinity estimate (log intensity, higher = more binding, comparable within an allelic series)

Q: CCGGTTCC was tested. Which binding signal did it give?
A: 7.77 upbm affinity estimate (log intensity, higher = more binding, comparable within an allelic series)

Molecular target: HOXA2 (Homo sapiens, UniProt O43364 129-215)
Sequence (O43364 129-215): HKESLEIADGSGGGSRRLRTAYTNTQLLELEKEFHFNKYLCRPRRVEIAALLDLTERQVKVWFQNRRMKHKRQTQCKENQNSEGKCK
Experiment: PBM; 200 nM protein, PBS
Details: dsDNA, one strand shown

Q: For CCGCCGCA, which binding signal is on record?
A: 7.05 upbm affinity estimate (log intensity, higher = more binding, comparable within an allelic series)

Q: How did the binding signal turn out when CCCCCCCA was run?
A: 7.37 upbm affinity estimate (log intensity, higher = more binding, comparable within an allelic series)

Q: For GACCGCCC, which binding signal is on record?
A: 7.29 upbm affinity estimate (log intensity, higher = more binding, comparable within an allelic series)

Q: Which binding signal does the source give for AATTTATG here?
A: 10.1 upbm affinity estimate (log intensity, higher = more binding, comparable within an allelic series)

Q: How did the binding signal turn out when CGTATTAC was run?
A: 9.08 upbm affinity estimate (log intensity, higher = more binding, comparable within an allelic series)

Q: How did the binding signal turn out when ATCAATAG was run?
A: 9.47 upbm affinity estimate (log intensity, higher = more binding, comparable within an allelic series)

Q: CGCCACGC was tested. Which binding signal did it give?
A: 7.2 upbm affinity estimate (log intensity, higher = more binding, comparable within an allelic series)

Q: CCGGTTCC was tested. Which binding signal did it give?
A: 6.81 upbm affinity estimate (log intensity, higher = more binding, comparable within an allelic series)

Q: With CTGGCTCC as the sequence, how does the binding signal read?
A: 6.91 upbm affinity estimate (log intensity, higher = more binding, comparable within an allelic series)

Q: For CCCCCACG, which binding signal is on record?
A: 6.93 upbm affinity estimate (log intensity, higher = more binding, comparable within an allelic series)

Reference: article PMC11006913
